D1 antagonist: human D1 dopamine receptor antagonism. activity change, negative = inhibition, % at 10 µM. P21728. AID 504652. HEK293 TREx D1 cells, calcium flux, dopamine EC80; stronger effect = lower value. hit rate 3.2% among 360,000; in the data active = activity change below about -30%; note: % is set by controls: 0 for no effect and ±100 for the full control effect
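Inducible Hek293 Trex D1 cells (tetracycline, overnight, 30 C). Calcium dye 30–90 min RT. Antagonist mode: EC80 dopamine added after 180 s compound read.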
TRHR ag: activates the human TRH receptor | TRHR cells, calcium flux fluo-8, FDSS agonist mode | AID 493084 | hit rate 0.18% among 360,000 | P34981 | activation, % at 2 µM; note: 0% is about no effect
Target sequence (P34981 whole entry, looked up): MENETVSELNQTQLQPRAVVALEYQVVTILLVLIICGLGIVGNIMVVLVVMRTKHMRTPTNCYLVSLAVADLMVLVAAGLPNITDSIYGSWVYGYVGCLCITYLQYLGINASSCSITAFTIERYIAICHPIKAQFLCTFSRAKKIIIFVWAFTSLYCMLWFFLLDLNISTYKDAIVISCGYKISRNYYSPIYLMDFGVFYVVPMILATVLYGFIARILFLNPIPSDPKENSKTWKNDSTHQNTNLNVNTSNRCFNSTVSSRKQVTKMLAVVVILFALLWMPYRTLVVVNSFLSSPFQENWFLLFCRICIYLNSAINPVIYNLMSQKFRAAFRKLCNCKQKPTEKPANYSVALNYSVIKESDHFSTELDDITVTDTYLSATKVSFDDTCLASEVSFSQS
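Agonist-mode FDSS calcium read (Ex 480/Em 530, 1 s cycles) in 1536-well TRHR cells with fluo-8 dye, after 10-cycle baseline and 23 nL compound addition; TRH at EC20 (10 nM final) added afterwards for the enhancer phase.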
D1 ag: human D1 receptor agonism | activation, % at 2 µM | HEK293 T-REx D1 cells, calcium flux, agonist mode | hit rate 1% among 360,000; note: 0% is about no effect
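Agonism was scored from calcium flux recorded over 180 s (1 read/s) after pintool compound addition, following a 10-cycle baseline. Cells were inducible force-coupled HEK293 TREx D1, plated overnight at 30 C and loaded with no-wash calcium dye.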
TRHR enhancer: TRH receptor (human) allosteric enhancement. P34981. TRHR cells, fluo-8 calcium fluorescence, EC20 TRH enhancement. enhancement, % at 2 µM. hit rate 0.66% among 360,000; in the data active = enhancement above about 30%; note: 0% is about no effect
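TRHR-expressing cells loaded with fluo-8 calcium dye were read kinetically (ex 480/em 530) during compound addition, then stimulated with an EC20 of TRH (10 nM final). Enhancement of the Gq-mediated intracellular calcium response was scored.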
D1 PAM: human D1 dopamine receptor positive modulation. P21728. HEK293 TREx D1 cells, calcium flux, dopamine EC20 potentiation. potentiation, % at 10 µM. hit rate 0.036% among 360,000. AID 504651; in the data active = potentiation above about 30%; note: 0% is about no effect
Active calls of the source: *; ! = repeats disagree. This is a sample that favours compounds with a hit; in the whole collection about 4.7% have one here. Cut-off read from the data, not from the text of the source, unless noted: active = activation above about 30%; inactive = the rest.

Results for CCCc1nn(-c2cc(Cl)ccc2OC)c2c1C(=O)CCC2 ?
D1 antagonist: -46*; TRHR ag: 0; D1 ag: 4; TRHR enhancer: 7; D1 PAM: 2

What do the screens show for `c1ccc(-c2ccccc2OCCCN2CCCCC2)cc1`?
D1 antagonist: -54*; TRHR ag: 1; D1 ag: 15; TRHR enhancer: 5; D1 PAM: -3

What do the screens show for `O=C1CCSC2(C(=O)N(Cc3ccc(F)cc3)c3ccccc32)N1c1cccc(F)c1` (stereo not given)?
D1 antagonist: 8; TRHR ag: -1; D1 ag: 4; TRHR enhancer: 4; D1 PAM: -5

How did CCn1cc(C(=O)NC2CCCc3c2cnn3-c2cccc(C)c2C)cn1 (stereo not given) do in these assays?
D1 antagonist: -21; TRHR ag: -1; D1 ag: 40*; TRHR enhancer: -4; D1 PAM: -7

Results for CCCn1c(SCC(=O)O)nc2ccccc21 ?
D1 antagonist: -88*; TRHR ag: -1; D1 ag: 2; TRHR enhancer: -2; D1 PAM: 1

How did COc1ccc2c(C(=O)CCl)c[nH]c2c1 do in these assays?
D1 antagonist: 3; TRHR ag: 1; D1 ag: 4; TRHR enhancer: 2; D1 PAM: -4

What do the screens show for `CC(C)c1ccc(S(=O)(=O)N2CCN(CCC(=O)Nc3ccc(N(C)C)cc3)CC2)cc1`?
D1 antagonist: -81*; TRHR ag: -1; D1 ag: 0; TRHR enhancer: 18; D1 PAM: -2

Results for CN1CCN(c2ncnc3c2c(-c2ccccc2)cn3-c2ccc(F)cc2)CC1 ?
D1 antagonist: -42*; TRHR ag: -1; D1 ag: 2; TRHR enhancer: 1; D1 PAM: -14

Results for CC(Oc1ccc(Br)cc1)C(=O)NC1CCN(Cc2ccccc2)CC1 (stereo not given) ?
D1 antagonist: -7; TRHR ag: 0; D1 ag: 12; TRHR enhancer: -4; D1 PAM: -10

How did COc1cccc(/C=N/NC(=O)CSc2cccc3cccnc23)c1 do in these assays?
D1 antagonist: 3; TRHR ag: -1; D1 ag: 4; TRHR enhancer: -3; D1 PAM: -10

How did O=C1CCCN2N=C(SCC(=O)Nc3ccc(Cl)cc3)SC2=N1 do in these assays?
D1 antagonist: -9; TRHR ag: 0; D1 ag: 10; TRHR enhancer: 3; D1 PAM: -5

Results for CCOc1cc(C)c(S(=O)(=O)NC2CCCCC2)cc1C ?
D1 antagonist: -33*; TRHR ag: 0; D1 ag: 18; TRHR enhancer: 0; D1 PAM: -5

What do the screens show for `NC(=O)c1ccc[n+](CC(=O)c2ccc(Cl)c(Cl)c2)c1`?
D1 antagonist: -83*; TRHR ag: 0; D1 ag: -1; TRHR enhancer: 3; D1 PAM: -4

What do the screens show for `CCC(=O)OCC(=O)Nc1ncc(C(F)(F)F)cc1Cl`?
D1 antagonist: -23; TRHR ag: 1; D1 ag: 2; TRHR enhancer: 5; D1 PAM: 2

What do the screens show for `CCCCOC(=O)c1ccc(O)cc1`?
D1 antagonist: 7; TRHR ag: 0; D1 ag: -4; TRHR enhancer: -1; D1 PAM: -3

How did CCC(NC(=O)Nc1nnc(C(F)(F)F)s1)(C(F)(F)F)C(F)(F)F do in these assays?
D1 antagonist: -58*; TRHR ag: 12; D1 ag: 31*; TRHR enhancer: -3; D1 PAM: -11

Results for COc1ccccc1CNC(=O)C1CCN(c2nc3ccc(Cl)cc3[nH]2)CC1 ?
D1 antagonist: -74*; TRHR ag: -1; D1 ag: 2; TRHR enhancer: 1; D1 PAM: 6

Results for Oc1ccc2ccc3[nH]cnc3c2c1 ?
D1 antagonist: 8; TRHR ag: -1; D1 ag: 2; TRHR enhancer: 3; D1 PAM: -2

What do the screens show for `O=C(c1ccsc1)N1CCCC(Nc2cccc(F)c2)C1` (stereo not given)?
D1 antagonist: -22; TRHR ag: -1; D1 ag: 1; TRHR enhancer: 1; D1 PAM: -4

What do the screens show for `CCc1ccc(C(=O)c2cn(CC(=O)Nc3cc(OC)ccc3OC)c3nc(C)ccc3c2=O)cc1`?
D1 antagonist: -49*; TRHR ag: 0; D1 ag: 7; TRHR enhancer: 4; D1 PAM: -2

What do the screens show for `CCN(C(=O)CSc1nc2ccccc2n1Cc1cc(C)ccc1C)c1ccccc1`?
D1 antagonist: -3; TRHR ag: -2; D1 ag: 5; TRHR enhancer: 2; D1 PAM: 1

What do the screens show for `CCCCc1ccc(C2C(C#N)=C(N)SC(N)=C2C#N)s1`?
D1 antagonist: -67*; TRHR ag: 10; D1 ag: 63*; TRHR enhancer: -2; D1 PAM: -9

How did Cc1nc2ccccc2n1C1CCN(CC(=O)NCc2ccc(F)cc2)CC1 do in these assays?
D1 antagonist: -43*; TRHR ag: -1; D1 ag: 1; TRHR enhancer: 4; D1 PAM: -1

How did CN1C(=O)NC(c2ccc([N+](=O)[O-])cc2)C2=C1CC(C)(C)CC2=O (stereo not given) do in these assays?
D1 antagonist: 3; TRHR ag: 1; D1 ag: 1; TRHR enhancer: 8; D1 PAM: -7

Results for COc1cc(OC)cc(-c2nnc(SCC(=O)N3CCOCC3)o2)c1 ?
D1 antagonist: -20; TRHR ag: 0; D1 ag: 1; TRHR enhancer: -6; D1 PAM: -6

What do the screens show for `Cc1cc(C)cc(Oc2nc3c(C)cccn3c(=O)c2/C=C(\C#N)c2nc3ccccc3s2)c1`?
D1 antagonist: -12; TRHR ag: 0; D1 ag: 9; TRHR enhancer: 54*; D1 PAM: -8

How did Cc1cccc(CSCCNC(=O)C2CCN(S(=O)(=O)Cc3ccccc3)CC2)c1 do in these assays?
D1 antagonist: -14; TRHR ag: 0; D1 ag: 2; TRHR enhancer: 0; D1 PAM: -3

How did CC(=O)Nc1ccc(S(=O)(=O)N2CCN(c3ccc([N+](=O)[O-])cc3)CC2)cc1 do in these assays?
D1 antagonist: -35*; TRHR ag: 1; D1 ag: 5; TRHR enhancer: -7; D1 PAM: -5

How did CCc1ccc(-c2nn(CC(=O)NC3CCCC3)c3c2cnc2ccc(C)cc23)cc1 do in these assays?
D1 antagonist: 19; TRHR ag: 1; D1 ag: 1; TRHR enhancer: 10; D1 PAM: -2

What do the screens show for `Cc1ccc(-c2noc(CCC(=O)NCCCN3CCN(c4cccc(Cl)c4)CC3)n2)cc1`?
D1 antagonist: -73*; TRHR ag: 0; D1 ag: 82*; TRHR enhancer: -1; D1 PAM: -9

Screening results from PubChem BioAssay.
